Values without a mark were called inactive. Inconclusive results are not listed. Where a call stands in place of a potency, no number is given. Active and inactive are the calls of the source. Calls follow the shape of the full dose curve.
How the values were obtained:
[1] = molecular target: Acetylcholinesterase (Homo sapiens) (UniProt P22303); assay: Acetylcholinesterase (AChE) small molecule antagonists: colormetric cell-based qHTS assay (AID 1347395); also: nearly all actives have a fitted effect of over 30% in size
Chain of Acetylcholinesterase (Homo sapiens) (P22303 whole entry, looked up): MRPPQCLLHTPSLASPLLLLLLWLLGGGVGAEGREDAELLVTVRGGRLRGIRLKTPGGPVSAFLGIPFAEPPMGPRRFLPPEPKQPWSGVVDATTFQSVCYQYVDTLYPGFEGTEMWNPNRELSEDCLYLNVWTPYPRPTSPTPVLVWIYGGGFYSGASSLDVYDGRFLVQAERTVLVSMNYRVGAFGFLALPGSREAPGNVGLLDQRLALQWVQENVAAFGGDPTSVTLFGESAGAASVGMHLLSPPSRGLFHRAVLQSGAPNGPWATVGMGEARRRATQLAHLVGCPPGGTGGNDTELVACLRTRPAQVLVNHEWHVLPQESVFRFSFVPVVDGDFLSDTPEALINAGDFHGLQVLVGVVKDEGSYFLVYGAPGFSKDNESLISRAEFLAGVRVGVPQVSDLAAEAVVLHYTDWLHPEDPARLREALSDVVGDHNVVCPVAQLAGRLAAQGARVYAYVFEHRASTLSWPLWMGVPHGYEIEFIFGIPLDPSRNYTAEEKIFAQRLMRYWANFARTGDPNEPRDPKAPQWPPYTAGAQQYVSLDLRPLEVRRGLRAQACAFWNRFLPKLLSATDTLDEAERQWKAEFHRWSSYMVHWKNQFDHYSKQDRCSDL
Outline: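 Neuroblastoma line SH-SY5Y supplied the enzyme; cells were preincubated with compound for 30 min at 37 C and 5% CO2. Acetylthiocholine with DTNB was then added for 90 min at 37 C, and thiocholine was measured by colour.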

[2] = molecular target: Acetylcholinesterase (Homo sapiens) (UniProt P22303); assay: Acetylcholinesterase (AChE) small molecule antagonists: enzyme-based qHTS assay (AID 1347397); details: Potency: AChE enzyme activity inhibition; outcome: AChE enzyme activity inhibition; also: nearly all actives have a fitted effect of over 55% in size
Outline: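 Enzyme inhibition was scored from DTNB-detected thiocholine formed by recombinant human AChE acting on acetylthiocholine. The 30 min compound preincubation and 10 min substrate reaction were both run at room temperature, with DMSO as vehicle control.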

[3] = molecular target: Acetylcholinesterase (Homo sapiens) (UniProt P22303); assay: Acetylcholinesterase (AChE) small molecule antagonists: fluorescence cell-based qHTS assay (AID 1347398); details: Potency: AChE activity; outcome: AChE activity; also: nearly all actives have a fitted effect of over 50% in size
Outline: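 Endogenous acetylcholinesterase of SH-SY5Y neuroblastoma cells is measured in situ. After overnight attachment and 30 min compound exposure, cells receive acetylthiocholine and Thiolite Green; fluorescence is read after 40 min at room temperature.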

[4] = molecular target: Acetylcholinesterase (Homo sapiens) (UniProt P22303); assay: Acetylcholinesterase (AChE) small molecule antagonists: enzyme-based qHTS assay with human liver microsomes (AID 1347399); details: Potency: qHTS inhibition; outcome: qHTS inhibition; also: nearly all actives have a fitted effect of over 60% in size
Outline: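 Recombinant human AChE (50 mU/mL in the enzyme mix) and human liver microsomes (0.25 mg/mL final) were preincubated with compound and NADPH (0.25 mg/mL final) for 30 min at 37 C. Acetylthiocholine/DTNB was then added; thiocholine was read colorimetrically after 10 min at room temperature.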
Potency is read from the fitted curve at half-maximal effect.

SMILES | Potency [1] | Potency [2] | Potency [3] | Potency [4] | activity, negative = inhibition [1] | activity change, negative = inhibition [2] | activity change, negative = inhibition [3] | activity change, negative = inhibition [4]
CCCCCc1ccc(O)cc1 | inactive | inactive | inactive | inactive | – | – | – | –
CCCC(=O)OC(=O)CCC | inactive | inactive | inactive | inactive | – | – | – | –
COCc1nnc(-c2ccc[n+]([O-])c2)n1-c1c(Cl)c(Cl)cc2[nH]c(=O)c(=O)[nH]c12 | inactive | inactive | inactive | inactive | – | – | – | –
Nc1cc(C(=O)O)ccc1Cl | inactive | inactive | inactive | inactive | – | – | – | –
Cc1c(N=C=O)cccc1N=C=O | inactive | inactive | inactive | inactive | – | – | – | –
Cc1ccc(NC(N)=O)cc1 | inactive | inactive | inactive | inactive | – | – | – | –
COc1cc2nc(Cl)nc(N)c2cc1OC | inactive | inactive | inactive | inactive | – | – | – | –
CCO[Si](OCC)(OCC)OCC | inactive | inactive | inactive | inactive | – | – | – | –
CC(O)CN(CCCN(C)C)CCCN(C)C (configuration not stated) | inactive | inactive | inactive | inactive | – | – | – | –
C=CC(=C)CCCC(C)(C)OC(C)=O | inactive | inactive | inactive | inactive | – | – | – | –
OCC(O)c1ccccc1 (configuration not stated) | inactive | inactive | inactive | inactive | – | – | – | –
O=CC(=O)c1ccccc1 | 2 µM (active) | 5.03 µM (active) | 0.283 µM (active) | 35.6 µM (active) | – | – | – | –
NC[C@H]1O[C@H](O[C@H]2[C@H](O)[C@@H](O[C@H]3O[C@H](CO)[C@@H](O)[C@H](N)[C@H]3O)[C@H](N)C[C@@H]2N)[C@H](O)[C@@H](O)[C@@H]1O | – | – | – | – | -1.99% [at 10.5 µM] | 0.413% [at 10.5 µM] | 2.3% [at 10.5 µM] | -5.67% [at 10.5 µM]
